# ERa coact inh: ERα–SRC-1 coactivator interaction inhibitors, primary screen, biochemical, TR-FRET, ERα LBD, estradiol-bound | Estrogen receptor (Homo sapiens), P03372 | TR-FRET ER-alpha LBD / SRC-1 peptide | inhibition, % at 25.6 µM | actives 1.7% (n = 86,000) | AID 629, 2007; in the data active means inhibition above about 50%;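 further: 0% = receptor plus peptide control and 100% = peptide only without receptor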
# Smad3 FoxH1 inh: Smad3/FoxH1 peptide binding inhibitors, primary screen, biochemical, TR-FRET; Mothers against decapentaplegic homolog 3 (Homo sapiens), P84022; TR-FRET Smad3/Dy647-FoxH1 peptide binding, europium anti-His; inhibition, % at 25 µM; actives 0.29% (n = 88,000); AID 630, 2007;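 active means compounds that reduce the energy-transfer binding signal between the protein and its labelled peptide by more than half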;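 further: 0% = Smad3 plus labelled peptide maximal FRET and 100% = peptide-only background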
# ERb SRC1 inh: inhibitors of ERβ-SRC1 coactivator interaction, primary screen, biochemical, TR-FRET, ERβ LBD, SRC-1 peptide; TR-FRET ER-beta LBD / SRC1-Cy5 peptide binding; receptor agonist-loaded with 1 µM estradiol; inhibition, % at 25.6 µM; actives 1.3% (n = 86,000); Estrogen receptor beta (Homo sapiens), Q92731;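 active means compounds whose percent inhibition of the receptor-coactivator binding signal exceeds about 50% in the single-dose screen, limit read from the data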;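 further: 0% = receptor plus peptide wells without compound and 100% = peptide-only wells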
# Target sequence (Q92731 whole entry, looked up, the tested form may be a part): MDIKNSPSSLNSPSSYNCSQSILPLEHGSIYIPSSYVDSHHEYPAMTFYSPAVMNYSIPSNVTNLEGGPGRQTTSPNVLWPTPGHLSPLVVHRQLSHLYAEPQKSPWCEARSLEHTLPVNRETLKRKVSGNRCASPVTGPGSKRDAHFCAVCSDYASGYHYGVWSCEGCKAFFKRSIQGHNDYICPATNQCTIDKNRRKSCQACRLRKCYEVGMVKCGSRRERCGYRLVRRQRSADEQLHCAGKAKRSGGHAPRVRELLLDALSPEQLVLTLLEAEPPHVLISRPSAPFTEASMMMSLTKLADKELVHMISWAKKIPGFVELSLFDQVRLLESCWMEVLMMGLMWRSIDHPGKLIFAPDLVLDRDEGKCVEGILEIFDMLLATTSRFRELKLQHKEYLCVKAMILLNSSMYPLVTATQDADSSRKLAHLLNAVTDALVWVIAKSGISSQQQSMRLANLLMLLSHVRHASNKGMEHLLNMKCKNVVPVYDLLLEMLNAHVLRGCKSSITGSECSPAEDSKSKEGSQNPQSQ
# FAK inh: FAK kinase inhibitors, primary screen, biochemical; Focal adhesion kinase 1 (Homo sapiens), Q05397; biochemical FAK kinase activity assay; inhibition, %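 (tested at 7 µM)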; actives 0.84% (n = 97,000); AID 727, 2007; in the data active means inhibition above about 19%;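 further: 0% = DMSO and 100% = reference compound high control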
# ERa SRC1 pot: enhancers of ERα–SRC-1 coactivator binding, primary screen, biochemical, TR-FRET, ERα LBD, low estradiol; actives 1.3% (n = 86,000); TR-FRET ERalpha-LBD/SRC-Cy5 coactivator binding, 2 h; 100 = basal binding, no effect; AID 639, 2007; coactivator binding (% of control), % at 25.6 µM; in the data active means activity above about 200%;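 further: binding measured in presence of low estradiol as agonist stimulus; 0% = peptide alone without receptor and 100% = receptor with peptide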
# Numbers without * were called inactive; nt = no result shown; [ ] = another dose, or the depositor's remark. Compounds with a hit are over-represented: about 3.3% of the library has one in this group of screens.
SMILES,ERa coact inh,Smad3 FoxH1 inh,ERb SRC1 inh,FAK inh,ERa SRC1 pot
COc1cccc2sc(N3CCN(c4nc5ccccc5s4)CC3)nc12,49,4,30,12,236*
O=C(CSc1nnc(COc2ccccc2)n1Cc1ccco1)NCc1ccco1,46,5,39,3,133
CSc1nnc(Cc2sc(-c3ccccc3)nc2-c2ccccc2)o1,6,9,-5,2,98
COc1ccc(CNc2oc(COc3ccccc3Cl)nc2C#N)cc1,0,1,10,-1,228*[fluorescence artefact?]
O=C(O)C(=Cc1ccc(-c2ccccc2)cc1)C(=O)O,nt,8,nt,nt,nt
COc1cccc(C2CC(=O)N3CN(c4ccccc4F)CSC3=C2C#N)c1 (stereo not given),-8,7,-15,-2,87
CCOC(=O)CC(Nc1nc(N2CCOCC2)nc(N2CCOCC2)n1)c1ccccc1Cl (stereo not given),2,24,5,-8,104
Cc1ncc(CCl)c2c1OC(C)(C)OC2,-35,3,-28,1,99
COc1ccc(-c2nnc3sc(COc4ccccc4)nn23)cc1,22,-1,30,nt,110
O=C(O)c1cccc2c1C(=O)N(Cc1ccncc1)C2,-12,7,-16,6,110
COCCOC(=O)c1[nH]c2c(c1C)C(=O)CC(c1ccc(N(C)C)cc1)C2 (stereo not given),0,9,0,10,94
O=C(CSc1nc2cc(Cl)ccc2s1)NC(=O)NCc1ccco1,57*,0,43,nt,77
CC(=O)c1c(C)[nH]c(C(=O)COc2ccc(C#N)cc2)c1C,63*,28,12,-2,42
COc1ccccc1CNC(=O)c1c(O)c2cc(OC)c(OC)cc2[nH]c1=O,57*[fluorescence artefact?],17,28,-4,81
CCOC(=O)C(C(=O)NCCCN1CCOCC1)C1CCCCC1 (stereo not given),-25,-5,-21,19*,103
c1cc(CSc2ncnc3nc[nH]c23)ccn1,nt,-1,nt,nt,nt
Cc1nc2c(Cl)cc(Cl)cc2[nH]1,-4,-5,2,-1,95
NNC(=O)Cc1cccnc1,nt,7,nt,nt,nt
N/C(Cc1ccc([N+](=O)[O-])cc1)=N\OC(=O)c1ccc2ccccc2c1,50*,2,20,1,119
O=C(Cc1ccc(Cl)cc1)Nc1ccc(-c2nnc(-c3ccco3)o2)cc1,68*[fluorescence artefact?],12,37,11,123
O=C(O)[C@@H]1[C@H](C(=O)Nc2cccc3cccnc23)[C@@H]2CC[C@H]1O2,nt,98*,nt,nt,nt
Cc1ccc(S(=O)(=O)NCCSc2nnnn2C)cc1,-1,3,75*[fluorescence artefact?],-6,112
N[C@@H](Cc1c[nH]c2ccc([N+](=O)[O-])cc12)C(=O)O,nt,2,nt,nt,nt
CCCc1cc2c(=O)c(-c3ccc4c(c3)OCCO4)c(C)oc2cc1OS(C)(=O)=O,nt,nt,nt,3,nt
Cc1cc2oc(=O)cc(CN3CCCc4ccccc43)c2cc1C,6,5,8,nt,231*[fluorescence artefact?]
SMILES,ERa coact inh,Smad3 FoxH1 inh,ERb SRC1 inh,FAK inh,ERa SRC1 pot
O=c1c2ccccc2nc2sc3ccccc3n12,nt,nt,nt,20*,nt
O=C(O)/C=C/C(=O)Nc1ccc2c(c1)C(=O)c1cc(F)ccc1-2,nt,14,nt,nt,nt
O=C(CCN1CCCCC1)c1csc2ccccc12,nt,5,nt,nt,nt
NS(=O)(=O)c1ccc(NCc2cnc3ccccc3c2)cc1,nt,102*,nt,nt,nt
COc1ccc(-c2c(C#N)c(SCC(N)=O)nc3c2CCCC3)cc1,18,7,10,-1,285*
COCCOC(=O)c1[nH]c2c(c1C)C(=O)CC(c1ccco1)C2 (stereo not given),51*,2,50,nt,139
Cc1cc(NC(=O)CSc2nnc(-c3ccc4c(c3)OCCO4)o2)no1,-19,-40,0,-2,327*[fluorescence artefact?]
CCOC(=O)c1c(NC(=O)CSc2nnc(C)s2)sc2c1CCN(C)C2,85*[fluorescence artefact?],5,48,19,92
COc1ccc(-c2noc(CCC(=O)N3CCN(c4cccc(C(F)(F)F)c4)CC3)n2)cc1,-11,8,51*,4,99
COc1cccc2c1C(=O)c1c(O)c3c(c(O)c1C2=O)C[C@@](O)(C(=O)CO)C[C@H]3O[C@H]1C[C@@H](N)[C@H](O)[C@@H](C)O1.[W],nt,10,nt,nt,nt
Cc1cccc(-c2cc3nc(-c4ccccc4)cc(N4CCC5(CC4)OCCO5)n3n2)c1,-6,0,-5,1,127
NS(=O)(=O)c1ccc(N=Nc2ncccc2O)cc1,nt,30,nt,nt,nt
N#Cc1cn(-c2ccccc2)nc1-c1cc2ccccc2oc1=O,0,-1,-10,2,212*[fluorescence artefact?]
O=C(Nc1ccc(N2CCCC2)cc1)c1cccc(F)c1,33,-1,55*[fluorescence artefact?],6,60
N=C1C=CC(=C(c2ccc(N)cc2)c2ccc(N)cc2)C=C1,nt,3,nt,nt,nt
Cc1cc(C(N)=O)c2cc(Br)ccc2n1,44,6,6,2,115
O=C(CSc1nnc(-c2ccco2)c(-c2ccco2)n1)Nc1ccccc1,84*[fluorescence artefact?],-8,86*[fluorescence artefact?],16,22
CCN(CC)c1ccc2cc(C(=O)Nc3cccnc3N3CCOCC3)c(=O)oc2c1,-10,8,-6,nt,116
O=C(c1cc(-c2ccco2)on1)N1CCc2ccccc2C1,58*,1,51*,11,91
Cc1c(Cl)c(S(N)(=O)=O)cc2c1=NC=NS=2(=O)O,nt,-11,nt,nt,nt
O=C(O)C(F)(F)C(F)(F)C(F)(F)C(F)(F)C(=O)O,nt,6,nt,nt,nt
CCN(CC(=O)O)C(=O)c1cccnc1,nt,-5,nt,nt,nt
Cc1oc(-c2ccc(Cl)cc2)nc1CN1CCCC(C(=O)NCc2cccnc2)C1 (stereo not given),-7,-4,53*,2,109
CSc1nc(C)cc(Nc2ccc(O)c(CN3CCCCC3)c2)n1,nt,-8,nt,nt,nt
O=C(CSc1nnc(-c2ccncc2)n1-c1ccc(F)cc1)NC(=O)NCc1ccco1,68*[fluorescence artefact?],-14,55*[fluorescence artefact?],13,78
CCOC(=O)CSCC(=O)Nc1c(C(=O)C2CC2)oc2ccccc12,0,3,-4,0,105
COc1nc(Nc2nc3ccccc3c(=O)[nH]2)nc2ccc(C)cc12,74*[fluorescence artefact?],40,53*[fluorescence artefact?],nt,147

# High-throughput results as filed in PubChem BioAssay.
